HCV NS3h FP = blocks HCV NS3 helicase binding to DNA; NS3h Cy5-dT15 DNA binding, fluorescence polarization; inhibition, % at 100 µM; 16,000 compounds, 1.6% hits;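 active = inhibition above the average over every tested compound plus 3 SD, cut at about 40% in these data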
Cy5 interf NS3h = counter-screen for HCV NS3 helicase inhibitors: fluorescence interference; Cy5-dT15 DNA with NS3h; actives lie on both sides; signal over control mean, under 1 quenches; fluorescence interference ratio at 100 µM; 16,000 compounds, 6% hits;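 active = compound fluorescence over control fluorescence at most 0.8, a quencher, or at least a set upper limit, an enhancer; inactive = ratio between 0.8 and the set upper limit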
* hit, by the source's call. Rows were chosen to be rich in hits. Some 7.6% of all compounds tested hit in one or more screens of this group.

SMILES | HCV NS3h FP | Cy5 interf NS3h
CC12CC3CC(C)(C1)CC(CNC(=O)COc1ccccc1)(C3)C2 | 18 | 0.7*
O=[N+]([O-])c1ccc(/C(=N/Nc2ccccc2)c2cc(O)ccc2O)cc1 | 15 | 0.9
COc1cc(OC)cc(C(=O)N2CCN(C3CCC(c4ccccc4)CC3)CC2)c1 (stereo unspecified) | 13 | 0.82
O=C1C(=O)N(c2ccccc2Br)C(=O)N1c1cccc(Cl)c1 | 19 | 0.7*
CC(C)CCNC(=O)c1cccc([N+](=O)[O-])c1 | 17 | 1
O=C(COc1ccc(Cl)cc1)Nc1nc(-c2ccc(Cl)cc2)cs1 | 13 | 0.93
CCc1ccccc1NC(=O)CC1S/C(=N/N=C(C)\C=C\c2ccc(OC)cc2)NC1=O (stereo unspecified) | -29 | 1.2*
CC(C(=O)O)N1C(=O)/C(=C/c2ccccc2)SC1=S (stereo unspecified) | 2 | 1.2*
COC(=O)c1cnn2c(C(F)(F)F)cc(-c3ccccc3)nc12 | 10 | 1
O=C(/C=C/c1ccc(Cl)cc1)Nc1ccc(NC(=O)c2ccco2)cc1 | 14 | 1.1
Cc1ccsc1C1Nc2ccc3ccccc3c2C2=C1C(=O)CC(C)(C)C2 (stereo unspecified) | 12 | 0.97
Cc1cc(-c2ccccc2)nc(=S)[nH]1 | -4 | 0.92
CC(NC(=O)C(=O)NCC1CCCO1)c1ccccc1 (stereo unspecified) | -2 | 0.64*
COc1cccc(NC(=O)CN(c2cc(Cl)cc(Cl)c2)S(C)(=O)=O)c1 | 9 | 1
CC1=NN(c2ccc(S(N)(=O)=O)cc2)C(=O)/C1=C\c1ccc(C(C)C)cc1 | 7 | 0.94
CCOC(=O)/C(=C\Nc1ccc(F)c(F)c1F)[N+](=O)[O-] | 3 | 1
Cc1ccc(-n2nc(C)c(-c3cccc([N+](=O)[O-])c3)c2C)cc1Cl | 7 | 0.65*
CC(NC(=O)CN(c1ccccc1)S(=O)(=O)c1ccccc1[N+](=O)[O-])c1ccccc1 (stereo unspecified) | 20 | 0.68*
O=C(O)c1nn2c(c1Cl)NC(c1ccccc1)CC2C(F)(F)F (stereo unspecified) | -3 | 1.1
O=C(Nc1c(C(=O)N2CCCCCC2)cnn1-c1ccccc1)c1cccc(F)c1 | 31 | 1.3*
Cc1ccc(S(=O)(=O)N2CCN(Cc3ccccc3[N+](=O)[O-])CC2)cc1 | 4 | 0.97
COc1ccc(C(=O)CSc2nc3c(c(-c4ccc(C)o4)c2C#N)CCCC3)cc1 | 4 | 1
CCCCCNC(=O)c1ccc(C(=O)NCCCCC)cc1 | 4 | 0.99
Cc1ccc2c(c1)NC(c1cccc(O)c1)C1=C(CC(C)(C)CC1=O)N2 (stereo unspecified) | -2 | 0.93
COc1ccc(C(=O)Nc2ccc(Br)cn2)cc1OC | 8 | 1
SMILES | HCV NS3h FP | Cy5 interf NS3h
CCc1ccc(NC(=S)NC(=O)/C=C/c2ccccc2)cc1 | 49* | 0.9
N#Cc1c(-c2cc(Br)cs2)c2c(=O)[nH]c(=O)[nH]c2[nH]c1=O | 4 | 1.2*
CCOc1ccc(-n2nc3ccc(NC(=O)c4ccc(Cl)cc4)cc3n2)cc1 | 15 | 0.64*
COc1ccc(CCNC(=O)CN(c2cccc([N+](=O)[O-])c2)S(=O)(=O)c2ccccc2)cc1OC | 14 | 1
COc1ccccc1N1CCN(C(=O)c2c(Cl)cccc2Cl)CC1 | 2 | 1
CCOc1cc(/C=C2\C(=O)ON=C2C)ccc1O | 21 | 1
NC(N)=NS(=O)(=O)c1ccc(NC(=O)c2cccc([N+](=O)[O-])c2)cc1 | 18 | 1.1
O=C(NCc1ccccc1)c1ccccc1Cl | 7 | 0.79*
COc1ccc2oc(C(Cl)(Cl)Cl)cc(=O)c2c1 | 1 | 0.91
Cc1ccc(C(=O)Nc2c(-c3ccccc3)nc3cc(C)ccn23)cc1 | 14 | 0.88
Cc1cc(C)n2nc(-c3ccc(F)cc3)cc2n1 | 21 | 0.67*
Cc1ccc(OCCOc2ccc(Br)cc2/C=C2/SC(=S)N(C)C2=O)cc1 | 32 | 1
COc1cc(/C=C2/SC(=S)N(CC(=O)Nc3cccc(C(=O)O)c3)C2=O)cc(OC)c1OC | 15 | 1
Cc1ccc(-c2nc3cc(Cl)ccc3o2)cc1NC(=O)c1ccc2c(c1)OCCO2 | -4 | 1.2
Cc1ccc(C=C2C(=O)N(C)C(=S)N(c3ccccc3)C2=O)s1 | 20 | 1.3*
CC(=O)NC1=NC(=O)/C(=C/c2cc(Cl)ccc2OCc2c(F)cccc2Cl)S1 | 5 | 0.77*
CC12c3ccccc3C(c3ccccc31)C1C(=O)N(c3cccc([N+](=O)[O-])c3)C(=O)C12 (stereo unspecified) | 18 | 1
O=C(/C=C1/Nc2ccccc2NC1=O)Nc1cccc(C(F)(F)F)c1 | 5 | 0.93
Cn1c(CC(O)(c2ccccc2)c2ccccc2)nc2ccccc21 | 12 | 1.1
O=C1/C(=C/c2ccc(Br)o2)SC(=S)N1c1ccccc1 | 17 | 0.64*
CC(O)c1ccc(NC(=O)c2cnn3c2NC(c2cccs2)CC3C(F)(F)F)cc1 (stereo unspecified) | 5 | 1
COc1cc(/C=C2/SC(=NS(=O)(=O)c3ccccc3)NC2=O)c([N+](=O)[O-])cc1OC | 16 | 0.96
O=S(=O)(Nc1ccc(Br)cc1)c1ccc(Cl)cc1 | 10 | 0.79*
Cc1cc(C=C2C(=O)NC(=O)NC2=O)c(C)n1-c1cccc([N+](=O)[O-])c1 | -7 | 0.85
COc1cc(C(=O)NCc2ccc(C)cc2)c([N+](=O)[O-])cc1OC | 16 | 0.69*
SMILES | HCV NS3h FP | Cy5 interf NS3h
C=CCc1c(C)[nH]c2ccc(C(=O)OCC)cc2c1=O | 13 | 1.1
CC(=O)Nc1ccc(NC(=S)NC(NC(=O)c2ccc(C)cc2)C(Cl)(Cl)Cl)cc1 (stereo unspecified) | 6 | 0.67*
O=C(/C=C/c1cccc([N+](=O)[O-])c1)Nc1ccc2oc(-c3ccccc3F)nc2c1 | -4 | 0.78*
O=C(c1ccccc1F)N1CCN(c2ccc(Cl)cc2[N+](=O)[O-])CC1 | 15 | 0.82
Cc1ccc2nsnc2c1NC(=O)Cc1ccccc1 | 7 | 0.95
CNCCOc1cc(C)nc(-c2ccccc2)n1 | -7 | 1
Cc1cc(=O)n2[nH]c(-c3cccs3)cc2n1 | 1 | 1.1
CCN(CC)C(=O)COc1ccc2oc(C)c(C(=O)OC(C)C)c2c1 | 16 | 0.79*
Cc1ccc(N2C(=O)CC(N3CCSCC3)C2=O)cc1 (stereo unspecified) | 27 | 0.91
CC(NC(=O)c1ccc(Br)cc1)c1ccccc1 (stereo unspecified) | 12 | 0.79*
CC(=O)Oc1ccc(-c2cccc(C(=O)NC(CO)C(O)c3ccc([N+](=O)[O-])cc3)c2)cc1 (stereo unspecified) | 1 | 0.99
CCOc1ccccc1NC(=O)c1c(NC(=O)C(F)(F)F)sc2c1CCCCC2 | 33 | 1.2*
Cc1ccc(CN2CCN(S(C)(=O)=O)CC2)cc1 | 8 | 0.68*
Cc1cc(C)cc(CC2CC(=O)N(c3ccc(I)cc3)C2=O)c1 (stereo unspecified) | 5 | 0.96
COc1ccc(C2Nc3ccccc3C(=O)N2Cc2ccco2)cc1CSc1nc2ccccc2s1 (stereo unspecified) | 3 | 0.96
Cc1ccc2oc(-c3ccc(NC(=O)Cc4ccccc4)cc3O)nc2c1 | -18 | 1
Nc1ccc(C(=O)Nc2cccc3ccccc23)cc1 | 14 | 1.1
O=C1NC(=O)N(c2ccc(Cl)cc2)C(=O)/C1=C/c1cccs1 | 8 | 1
Cc1cc(OCC(=O)Nc2c(C)cc(Br)cc2C)ccc1Cl | 6 | 1
Cc1nc2ccccc2c(=O)n1N1C(=O)CCCC1=O | 4 | 1.1
